Assay [1] is described as follows: NCI Yeast Anticancer Drug Screen. Data for the rad50 strain (AID 155).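 Also: 0% = growth of vehicle-only cultures of the same strain.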 As to conditions: S. cerevisiae rad50 strain growth inhibition; at 50.0 µM; active compounds read high. The procedure, abridged:
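Yeast carrying a defined DNA repair defect were exposed to test compounds, and growth was compared with vehicle-treated controls to give percent inhibition.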

Assay [2] in a line: NCI Yeast Anticancer Drug Screen. Data for the mec2-1 strain (AID 157). The following applies: S. cerevisiae mec2-1 strain, at 50.0 µM, active compounds read high. The procedure, abridged: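 Yeast mec2-1 mutant treated with compound. Readout: growth inhibition vs vehicle controls.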
Assay [3] is described as follows: NCI Yeast Anticancer Drug Screen. Data for the sgs1 mgt1 strain (AID 161).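 Also: 0% = growth of cultures given vehicle only.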 The following applies: S. cerevisiae sgs1 mgt1 strain, at 50.0 µM, active compounds read high. The procedure, abridged:
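Read-out: growth inhibition vs vehicle controls. Cells: mutant yeast strain deficient in DNA damage repair.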

Assay [4] can be described thus: NCI Yeast Anticancer Drug Screen. Data for the cln2 rad14 strain (AID 165).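 Also: 0% = growth equal to vehicle treated cultures.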 As to conditions: S. cerevisiae cln2 rad14 strain, at 50.0 µM, active compounds read high. Put shortly:
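cln2 rad14 yeast strain; compound exposure; growth inhibition read vs vehicle controls.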

A short description of assay [5]: NCI Yeast Anticancer Drug Screen. Data for the bub3 strain (AID 167). The following applies: S. cerevisiae bub3 mutant strain, at 50.0 µM, active compounds read high. Put shortly: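 Compounds were applied to a genetically altered yeast strain carrying a cell-cycle control defect. Growth inhibition was scored against vehicle-treated controls.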
Assay [6] is described as follows: NCI Yeast Anticancer Drug Screen. Data for the mlh1 rad18 strain (AID 175). As to conditions: S. cerevisiae mlh1 rad18 strain growth inhibition; at 50.0 µM; active compounds read high. The procedure, abridged: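 Yeast w/ defined DNA-repair lesions; compound exposure; growth vs vehicle controls → % inhibition.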

The panel holds about 79,000 compounds, 15% with a hit somewhere; the sample as a whole holds those more often. A number with no mark means an inactive call. Activity calls are given as the source filed them. Rule as the data show it: active = growth inhibition above about 70%; inactive = the rest.

For the compound `CC1([N+](=O)[O-])C(=O)C2(N3CCCC3)CCCC2C1c1ccccc1` (stereo not given), the growth inhibition in assay [1] is 0.5%; in assay [2], 8.4%; in assay [3] it was -10.9%; in assay [4], -2.25%; in assay [5], 8.3%; in assay [6], -9.35%.

For the compound `O=C(O)c1cocc1C(=O)O`, the growth inhibition in assay [1] was 3.2%; in assay [2], -3.4%; in assay [3], -13.6%; in assay [4], -14.8%; in assay [5] it was -2.65%; in assay [6], -3.95%.

As for `CC1CCN(C(=O)c2cc(Nc3ccnc4cc(Cl)ccc34)ccc2O)CC1`, the growth inhibition was -2.05% in assay [1]; -3.4% in assay [2]; -6.65% in assay [3]; -4.35% in assay [4]; -3.9% in assay [5]; 7.6% in assay [6].

Take `CSc1nc(NC2OCC(O)C(O)C2O)c(C(C)=O)c(=O)n1C` (stereo not given): the growth inhibition in assay [1] is 3.7%; in assay [2] it was -7.35%; in assay [3], 8.2%; in assay [4], -1.95%; in assay [5], -33.4%; in assay [6], 4.4%.

As to `Cc1cc(C(C)(C)C)cc(Cc2cc(C(C)(C)C)cc(Cc3cc(C(C)(C)C)cc(C)c3O)c2O)c1O`, the growth inhibition in assay [1] is -25.8%; in assay [2], -4.75%; in assay [3], -43.3%; in assay [4], -13.3%; in assay [5], -0.6%; in assay [6], -24%.

Regarding `C[n+]1ccc2ccccc2c1C#N`, the growth inhibition was 2.55% in assay [1]; 10.6% in assay [2]; -3.75% in assay [3]; -0.35% in assay [4]; 0.35% in assay [5]; 14.9% in assay [6].

Consider `C=CCNC(=O)OCCCl`, for which the growth inhibition in assay [1] was 6%; in assay [2], -1.45%; in assay [3], -9.6%; in assay [4], 5.95%; in assay [5], -4.5%; in assay [6] it was 15.1%.

For the compound `CC12CCC(O)CC1=CCC1C2CCC2(C)C(C(O)CC(O)(C(F)(F)F)C(F)(F)F)CCC12` (stereo not given), the growth inhibition in assay [1] was 30.1%; in assay [2] it was 48%; in assay [3], 47.9%; in assay [4] it was 3.95%; in assay [5], 25.9%; in assay [6], 40.5%.

Consider `O=C(COc1ccccc1)NCc1ccc(Cl)cc1`, for which the growth inhibition in assay [1] is 2.4%; in assay [2], 2.05%; in assay [3], 5.8%; in assay [4], 7.15%; in assay [5], 26.9%; in assay [6] it was 21.9%.

Turning to `CCOC12CC(OC(=O)N1)C(C)C1OC1(C)C(OC(=O)C(C)N(C)C(C)=O)CC(=O)N(C)c1cc(cc(OC)c1Cl)C/C(C)=C/C=CC2OC` (stereo not given), the growth inhibition in assay [1] was -21.1%; in assay [2], -29.6%; in assay [3] it was -30.9%; in assay [4], -0.4%; in assay [5], -20.4%; in assay [6], -5.25%.

On to `C=CCOc1ccc(C2C(C(=O)OCC)C(=O)CC(C)(O)C2C(=O)OCC)cc1OC` (stereo not given), for which the growth inhibition was -6.25% in assay [1]; -11.3% in assay [2]; -7.15% in assay [3]; -24% in assay [4]; 1.35% in assay [5]; -7.45% in assay [6].

For `Cc1ccsc1/C=N/Nc1cc(C)c2ccccc2n1`, the growth inhibition in assay [1] was 41.4%; in assay [2] it was -6.25%; in assay [3], 40%; in assay [4] it was 35.8%; in assay [5] it was 26.6%; in assay [6], 16.2%.

On to `CC(C)(C)C(=O)N/N=C\c1ccc([N+](=O)[O-])s1`, for which the growth inhibition in assay [1] is 13.1%; in assay [2] it was -7.3%; in assay [3], 20.4%; in assay [4] it was 38.7%; in assay [5] it was 13.1%; in assay [6], 40.5%.

As for `O=C1N(Cc2ccccc2)CC2CCc3c(ccc4ccccc34)N12` (stereo not given), the growth inhibition was 11% in assay [1]; -12.9% in assay [2]; -1.3% in assay [3]; -3.85% in assay [4]; 4.85% in assay [5]; 4.75% in assay [6].

For the compound `CN1CCc2c1nc(-c1ccc([N+](=O)[O-])cc1)c1c2N(C)CC1`, the growth inhibition in assay [1] is 13.2%; in assay [2], 0.7%; in assay [3] it was 2.8%; in assay [4], 6.85%; in assay [5], 10.8%; in assay [6] it was 9.95%.

As to `OC1CC=CC1`, the growth inhibition in assay [1] is 2.45%; in assay [2] it was -3.5%; in assay [3], -4.6%; in assay [4], 0.35%; in assay [5], 8.25%; in assay [6], -12.8%.

Regarding `CC(C)(C)OC(=O)N/N=C(/N)Cc1ccccc1`, the growth inhibition in assay [1] was -36.2%; in assay [2], -3.65%; in assay [3] it was -18.4%; in assay [4], 6.5%; in assay [5], 6.4%; in assay [6], 5.55%.

For `N#CCCN(CCC#N)C(=O)Nc1cccc2ccccc12`, the growth inhibition in assay [1] was 10.2%; in assay [2], -9.15%; in assay [3], 5.7%; in assay [4] it was 12.8%; in assay [5], -2.25%; in assay [6] it was -16.5%.

Consider `COC(=O)c1ccc(/C=C(\c2ccc([N+](=O)[O-])o2)S(=O)(=O)c2ccc(NC(C)=O)cc2)o1`, for which the growth inhibition in assay [1] was 84.7% (active); in assay [2] it was 66%; in assay [3], 90.8% (active); in assay [4] it was 71.7% (active); in assay [5], 34.8%; in assay [6], 88.5% (active).

Regarding `NC1CC(=O)N(Cc2ccccc2)C1=O` (stereo not given), the growth inhibition in assay [1] was 5.75%; in assay [2], -7.9%; in assay [3], -9.8%; in assay [4], -11.6%; in assay [5], -0.25%; in assay [6] it was 2.4%.

Values taken from PubChem BioAssay (NCI).
